Records with an inconclusive call do not appear. Calls of active or inactive are those of the source. Unless noted, calls come from the whole dose curve; as a rule, active = well fitted curve in the direction sought with a large enough effect in the repeat runs; inconclusive = weak or mixed curves; inactive = no such curve, though single readings can be large; an effect the other way counts as inactive or inconclusive.
Key:
[1] = target: Androgen receptor (Homo sapiens) (UniProt P10275); experiment: qHTS assay to identify small molecule antagonists of the androgen receptor (AR) signaling pathway using the MDA cell line in the presence of 0.5 nM R1881 (AID 1259243); note: nearly all actives have a fitted effect of over 50% in size
Chain of Androgen receptor (Homo sapiens) (P10275 whole entry, looked up): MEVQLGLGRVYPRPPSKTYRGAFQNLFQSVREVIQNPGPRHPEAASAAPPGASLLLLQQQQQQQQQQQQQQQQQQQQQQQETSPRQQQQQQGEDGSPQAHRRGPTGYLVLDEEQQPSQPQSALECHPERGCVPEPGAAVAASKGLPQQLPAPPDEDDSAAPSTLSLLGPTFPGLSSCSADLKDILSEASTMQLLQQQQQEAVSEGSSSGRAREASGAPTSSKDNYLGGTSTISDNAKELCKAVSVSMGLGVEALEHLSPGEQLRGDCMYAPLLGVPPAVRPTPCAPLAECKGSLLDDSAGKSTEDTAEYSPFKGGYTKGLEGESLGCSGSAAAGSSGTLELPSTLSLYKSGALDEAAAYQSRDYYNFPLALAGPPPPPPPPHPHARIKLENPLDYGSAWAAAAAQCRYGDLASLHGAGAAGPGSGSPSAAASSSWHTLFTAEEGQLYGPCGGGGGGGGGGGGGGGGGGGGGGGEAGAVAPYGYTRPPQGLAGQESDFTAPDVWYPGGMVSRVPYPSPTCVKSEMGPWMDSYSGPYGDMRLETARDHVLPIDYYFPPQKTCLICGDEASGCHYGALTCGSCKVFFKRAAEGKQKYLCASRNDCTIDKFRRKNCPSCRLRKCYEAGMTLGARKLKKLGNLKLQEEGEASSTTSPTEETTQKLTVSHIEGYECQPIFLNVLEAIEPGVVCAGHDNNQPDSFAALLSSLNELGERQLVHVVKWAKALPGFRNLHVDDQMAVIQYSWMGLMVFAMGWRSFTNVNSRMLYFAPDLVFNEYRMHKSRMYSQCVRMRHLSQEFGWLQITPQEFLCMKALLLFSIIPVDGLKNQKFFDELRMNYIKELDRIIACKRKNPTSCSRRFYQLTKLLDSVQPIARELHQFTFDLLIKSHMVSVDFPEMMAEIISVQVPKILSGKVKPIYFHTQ
Summary of the method: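 Steps: seed MDA-kb2 cells, incubate 5 hr at 37C; pin-transfer compounds in DMSO; add R1881 to 0.5 nM final; incubate 16 hr; add ONE-Glo, wait 30 min at room temperature; read luminescence.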

[2] = target: Estrogen receptor (Homo sapiens) (UniProt P03372); experiment: qHTS assay to identify small molecule antagonists of the estrogen receptor alpha (ER-alpha) signaling pathway using the BG1 cell line in the presence of 0.1 nM 17-beta-estradiol (AID 1259244); note: nearly all actives have a fitted effect of over 50% in size
Chain of Estrogen receptor (Homo sapiens) (P03372 whole entry, looked up): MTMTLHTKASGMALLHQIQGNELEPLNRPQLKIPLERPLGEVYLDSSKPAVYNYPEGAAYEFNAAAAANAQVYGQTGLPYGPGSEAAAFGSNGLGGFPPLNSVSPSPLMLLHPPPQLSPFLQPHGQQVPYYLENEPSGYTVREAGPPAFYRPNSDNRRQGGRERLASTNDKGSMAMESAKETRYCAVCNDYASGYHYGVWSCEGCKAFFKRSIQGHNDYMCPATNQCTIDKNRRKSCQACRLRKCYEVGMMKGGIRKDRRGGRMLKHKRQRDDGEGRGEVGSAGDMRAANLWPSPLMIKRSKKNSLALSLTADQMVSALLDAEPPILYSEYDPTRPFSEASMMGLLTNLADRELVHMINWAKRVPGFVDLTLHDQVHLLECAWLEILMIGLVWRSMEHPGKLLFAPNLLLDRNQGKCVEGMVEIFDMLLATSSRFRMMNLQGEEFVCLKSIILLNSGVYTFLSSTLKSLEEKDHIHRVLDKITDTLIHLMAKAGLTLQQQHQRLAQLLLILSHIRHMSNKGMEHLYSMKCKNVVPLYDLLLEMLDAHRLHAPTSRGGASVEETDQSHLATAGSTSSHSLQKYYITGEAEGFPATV
Summary of the method: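 After 5 days in hormone-depleted medium (charcoal-stripped serum, no phenol red), VM7Luc4E2 cells were seeded, incubated 24 h, then co-treated with compound and 0.1 nM (final) estradiol for 22 h before luminescence detection.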

[3] = qHTS assay to identify small molecule phospholipidosis (PLD) inducers (AID 1259344; active = well fitted curve in the direction sought with a large enough effect; an effect the other way counts as inactive or inconclusive)
Summary of the method: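 Phospholipidosis is scored by imaging LipidTOX-stained pits in HepG2 cells exposed to compound for 24 h at 37 C; pit counts and integrated intensities per well and per cell serve as outputs.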

[4] = qHTS assay to identify small molecule HDAC inhibitors (AID 1259364); note: top concentration of the series differs between compounds; nearly all actives have a fitted effect of over 45% in size
Summary of the method: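 Homogeneous cell-based luminescent assay of endogenous class I/II HDAC activity; HCT-116 cells, 2 h compound exposure, 30 min HDAC-Glo development at RT.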

[5] = qHTS assay to identify small molecule HDAC inhibitors - cell viability counter screen (AID 1259365); note: series mostly up to about 92 µM; nearly all actives have a fitted effect of over 50% in size
Summary of the method: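 Viability readout: CellTiter-Glo luminescence. Wild-type HCT-116 cells, 2hr compound treatment following overnight attachment at 37 C.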

[6] = qHTS assay to identify small molecule agonists of the sonic hedgehog signaling (Shh) pathway - cell viability counter screen (AID 1259366); note: nearly all actives have a fitted effect of over 50% in size; note: potency is the fitted concentration of half-maximal effect
Summary of the method: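 Viability measured fluorometrically (CellTiter-Fluor, 1hr, 37C) in 3T3 Gli1-Luc reporter cells after 23hr compound exposure within a 24hr incubation at 37C/5% CO2.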

[7] = qHTS assay to identify small molecule antagonists of the sonic hedgehog signaling (Shh) pathway - cell viability counter screen (AID 1259367); note: nearly all actives have a fitted effect of over 55% in size
Summary of the method: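 Cells: 3T3 Gli1-Luc, 2,000/well, 4 hr pre-incubation. Compounds in DMSO, then conditioned medium. Incubation 24 hr, 37C, 5% CO2. CellTiter-Fluor at 23 hr, 1 hr, fluorescence.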

[8] = qHTS assay to identify small molecule agonists of the sonic hedgehog signaling (Shh) pathway (AID 1259368; calls by dose curve;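 note: NIH/3T3-derived 3T3Gli1-Luc cells carrying a stable Gli1-driven firefly luciferase reporter; series mostly up to about 92 µM; nearly all actives have a fitted effect of over 15% in size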)
Summary of the method: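 Steps: seed 3T3 Gli1-Luc cells, incubate 4 hr at 37 C, pin-transfer compounds in DMSO alongside a positive control, incubate 24 hr, add luciferase detection reagent, wait 30 min at room temperature, read luminescence.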

[9] = qHTS assay to identify small molecule antagonists of the sonic hedgehog signaling (Shh) pathway (AID 1259369; calls by dose curve; note: nearly all actives have a fitted effect of over 45% in size)
Summary of the method: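 Inhibition of Shh signalling is measured as reduced Gli1-response-element firefly luciferase output in an NIH/3T3-derived stable reporter clone stimulated with conditioned medium for 24hr.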

[10] = target: Estrogen receptor beta (Homo sapiens) (UniProt Q92731); experiment: qHTS assay to identify small molecule agonists of the estrogen receptor beta (ER-beta) signaling pathway (AID 1259377; active = well fitted activation curve with a large enough effect in the signal ratio in the repeat runs, not every such curve was filed as active; the % refers to the signal ratio)
Chain of Estrogen receptor beta (Homo sapiens) (Q92731 whole entry, looked up): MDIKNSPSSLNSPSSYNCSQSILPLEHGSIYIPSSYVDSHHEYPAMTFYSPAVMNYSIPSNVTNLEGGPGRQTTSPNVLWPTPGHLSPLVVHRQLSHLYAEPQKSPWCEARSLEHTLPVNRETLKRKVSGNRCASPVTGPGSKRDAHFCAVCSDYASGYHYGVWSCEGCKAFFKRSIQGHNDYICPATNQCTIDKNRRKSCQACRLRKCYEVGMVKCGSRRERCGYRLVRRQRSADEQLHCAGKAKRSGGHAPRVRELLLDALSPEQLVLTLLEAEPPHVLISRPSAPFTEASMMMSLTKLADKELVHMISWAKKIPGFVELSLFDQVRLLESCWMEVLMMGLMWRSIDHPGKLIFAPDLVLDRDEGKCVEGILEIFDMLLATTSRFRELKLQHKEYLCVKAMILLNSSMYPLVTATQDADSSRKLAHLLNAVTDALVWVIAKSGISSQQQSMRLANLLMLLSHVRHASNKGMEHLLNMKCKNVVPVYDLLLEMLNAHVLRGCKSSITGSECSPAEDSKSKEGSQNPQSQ
Summary of the method: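 A UAS-controlled beta-lactamase reporter in ER-beta-UAS-bla HEK293T cells reports receptor activation. Compounds act for 16 hr at 37C in 2% charcoal-stripped serum, and a FRET substrate is read by fluorescence after 2 hours.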
% is set by controls: 0 for no effect and ±100 for the full control effect.

CC1(C)OC[C@@H](COC(=O)CCc2ccc(OC[C@@H](O)CNCCNC(=O)N3CCOCC3)cc2)O1
inactive: Potency [1] | outcome [2] | outcome [3] | Potency [4] | outcome [5] | Potency [6] | Potency [7] | outcome [8] | Potency [9] | Potency [10]

CCOC(=O)C(=O)CCCCCCl
inactive: Potency [1] | outcome [2] | Potency [4] | outcome [5] | Potency [6] | Potency [7] | outcome [8] | Potency [9] | Potency [10]

O=[N+]([O-])c1cncn1CCN1CCOCC1
inactive: Potency [1] | outcome [2] | Potency [4] | Potency [6] | Potency [7] | outcome [8] | Potency [9] | Potency [10]

NS(=O)(=O)Cc1noc2ccccc12
inactive: Potency [1] | outcome [3] | Potency [4] | outcome [5] | Potency [6] | Potency [7] | outcome [8] | Potency [9]

O=S(=O)(O)c1cccc(S(=O)(=O)O)c1
inactive: Potency [1] | outcome [2] | Potency [4] | Potency [6] | Potency [7] | outcome [8] | Potency [9]

C=C(C)C(=O)OCC(O)CO (stereo unspecified)
inactive: Potency [1] | Potency [4] | outcome [5] | Potency [6] | Potency [7] | outcome [8] | Potency [9]

C[N+](C)(CCOc1ccccc1)Cc1cccs1
inactive: Potency [1] | outcome [3] | Potency [4] | outcome [5] | Potency [6] | Potency [7] | outcome [8] | Potency [9]

O=C(O)CCSCCC(=O)O
inactive: Potency [1] | outcome [2] | Potency [4] | outcome [5] | Potency [6] | Potency [7] | outcome [8] | Potency [9] | Potency [10]

CCOc1c(N2CCOCC2)cnn(C)c1=O
inactive: Potency [1] | outcome [2] | Potency [4] | outcome [5] | Potency [6] | Potency [7] | outcome [8] | Potency [9] | Potency [10]

Nc1c2c(nc3c1CCC3)CCCC2
inactive: Potency [1] | outcome [2] | outcome [3] | Potency [4] | outcome [5] | Potency [6] | Potency [7] | outcome [8]

Cc1nc2ccc(CN(C)c3ccc(C(=O)N[C@@H](CCC(=O)O)C(=O)O)s3)cc2c(=O)[nH]1
inactive: Potency [1] | outcome [3] | Potency [4] | outcome [5] | Potency [6] | Potency [7] | outcome [8] | Potency [9]

CC(=O)N[C@H]1[C@H]([C@H](O)[C@H](O)CO)OC(C(=O)O)=C[C@@H]1N=C(N)N
inactive: Potency [1] | outcome [2] | outcome [3] | Potency [4] | outcome [5] | Potency [6] | Potency [7] | outcome [8] | Potency [9]

CC(C)(C)c1ccc(-c2ccc(C(C)(C)C)cc2)cc1
inactive: Potency [1] | outcome [2] | Potency [4] | outcome [5] | Potency [6] | Potency [7] | outcome [8] | Potency [9] | Potency [10]

CC[N+](CC)(CC)CCOc1cccc(OCC[N+](CC)(CC)CC)c1OCC[N+](CC)(CC)CC
inactive: Potency [1] | outcome [3] | Potency [4] | outcome [5] | Potency [6] | Potency [7] | outcome [8] | Potency [9]

CC1=NN(c2cccc(S(=O)(=O)O)c2)C(=O)C1
inactive: Potency [1] | outcome [2] | Potency [4] | outcome [5] | Potency [6] | Potency [7] | outcome [8] | Potency [9]

CC(=O)O[C@@]12CO[C@@H]1C[C@H](O)[C@@]1(C)C(=O)[C@H](O)C3=C(C)[C@@H](OC(=O)[C@H](O)[C@@H](NC(=O)OC(C)(C)C)c4ccccc4)C[C@@](O)([C@@H](OC(=O)c4ccccc4)[C@H]21)C3(C)C
inactive: Potency [1] | outcome [2] | outcome [3] | Potency [4] | outcome [5] | outcome [8]
active: Potency [6] 6.68 µM

CCCCCCCC1CCCC1=O (stereo unspecified)
inactive: Potency [1] | outcome [2] | Potency [4] | outcome [5] | Potency [6] | Potency [7] | outcome [8] | Potency [9] | Potency [10]

CCCCOCCOC(=O)COc1cc(Cl)c(Cl)cc1Cl
inactive: Potency [1] | outcome [2] | Potency [4] | outcome [5] | Potency [6] | Potency [7] | outcome [8] | Potency [9]

CCCCS(=O)(=O)N[C@@H](Cc1ccc(OCCCCC2CCNCC2)cc1)C(=O)O
inactive: Potency [1] | outcome [2] | PLD induction [3] -2.88% [at 1.53 µM] | Potency [4] | outcome [5] | Potency [6] | Potency [7] | outcome [8] | Potency [9]

CCCCCCCCCC[N+](C)(C)[O-]
inactive: Potency [1] | outcome [2] | Potency [4] | outcome [5] | Potency [6] | Potency [7] | outcome [8] | Potency [9]

NC(=O)NC1N=C([O][Al])NC1=O (stereo unspecified)
inactive: Potency [1] | Potency [4] | outcome [5] | Potency [6] | Potency [7] | outcome [8] | Potency [9]

Cc1onc(-c2c(Cl)cccc2Cl)c1C(=O)Cl
inactive: Potency [1] | outcome [2] | Potency [4] | outcome [5] | Potency [6] | Potency [7] | outcome [8] | Potency [9]

CO[C@@]1(NC(=O)CSC[C@@H](N)C(=O)O)C(=O)N2C(C(=O)O)=C(CSc3nnnn3C)CS[C@@H]21
inactive: Potency [1] | outcome [2] | Potency [4] | outcome [5] | Potency [6] | Potency [7] | outcome [8] | Potency [9]

Cc1ccc(C(=O)c2ccc(CC(=O)O)n2C)cc1
inactive: Potency [1] | outcome [2] | outcome [3] | outcome [5] | Potency [6] | Potency [7] | outcome [8] | Potency [9]

O=S(=O)(O)c1cc(O)c(O)c(S(=O)(=O)O)c1
inactive: Potency [1] | outcome [2] | Potency [4] | outcome [5] | Potency [6] | Potency [7] | outcome [8] | Potency [9] | Potency [10]

Source: PubChem BioAssay (Tox21)
